Where “and” joins values, the source holds several entries; their conditions need not be identical. Equal entries are not always repeated. Inconclusive results are not listed. Unmarked numbers belong to inactive results. Calls of active or inactive are those of the source. The call rests on the fitted dose curve; in most records, active means well fitted inhibition curve with a large enough effect; inconclusive means small, poorly fitted or top-dose-only effect; inactive means flat fitted curve, though single readings scatter.
On the % scale 0 is the no-effect control and ±100 the full control effect; potency means the concentration at half of the fitted maximal effect.

The subject of one test is HaCat. In words: Cytotoxic Profiling of Annotated Libraries Using Quantitative High-Throughput Screening (AID 1296008). Further: nearly all actives have a fitted effect of over 60% in size. To be noted: Five cell lines viability, CellTiter-Glo ATP luminescence, 48-72 h; max response: active compounds read low. The method, boiled down: (§1)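 Cells exposed to compounds for 48 or 72 hr at 37 degrees Celsius. Viability read as ATP-coupled luminescence with CellTiter-Glo after 10 min at room temperature.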
On the technique in general: In ATP-based viability assays light output follows the ATP content of the culture.
As to `CNCC(O)c1ccc(O)c(O)c1` (centres undefined), the max response was -0.0091%.
Take `CN1CCCCC1CCN1c2ccccc2Sc2ccc(S(C)=O)cc21` (centres undefined): the call was inactive.
Take `CSc1ccc2c(c1)C(N1CCN(C)CC1)Cc1ccccc1S2` (centres undefined): the result was inactive.
For `CCN(CC)CCSC(=O)C(c1ccccc1)c1ccccc1`, the max response is -3.95%.
For `O=C1Nc2ccc(Cl)cc2[C@@](C#CC2CC2)(C(F)(F)F)O1`, the outcome was inactive.
As for `NC(=O)N/N=C/c1ccc([N+](=O)[O-])o1`, the max response was -0.194% and the outcome was inactive.
For `C[C@]12C[C@H](O)[C@H]3[C@@H](CCC4=CC(=O)CC[C@@]43C)[C@@H]1CC[C@@H]2C(=O)CO`, the max response was 1.38%.
`CCCCN(CCCC)CC(O)c1cc(Cl)cc2c1-c1ccc(Cl)cc1/C2=C/c1ccc(Cl)cc1` (centres undefined): the max response was -7.84%.
With `C=Cc1c(C)c2cc3[nH]c(cc4nc(cc5nc(cc1[nH]2)C(C)=C5CCC(=O)O)C(CCC(=O)O)=C4C)c(C)c3C=C`, the call was inactive.
Consider `CC1=C(/C=C/C(C)=C/C=C/C(C)=C/C(=O)O)C(C)(C)CCC1`, for which the max response is -3.44%.
For `CC(=O)Oc1ccc(C2(c3ccc(OC(C)=O)cc3)C(=O)Nc3ccccc32)cc1`, the max response was -16.5%.
In the case of `CN1CCN(C2Cc3ccccc3Sc3ccc(Cl)cc32)CC1` (centres undefined), the result was inactive.
As for `CC(CN(C)C)CN1c2ccccc2CCc2ccccc21` (centres undefined), the max response was 2.23%.
On to `OCc1cc(C(O)CNCCCCCCOCCCCc2ccccc2)ccc1O` (centres undefined), for which the max response is 2.23%.
Still for that read-out and setting: in the case of `COC(=O)C1=C(C)NC(C)=C(C(=O)OC)C1c1ccccc1[N+](=O)[O-]` it was -2.57%.
For `COc1ccc2cc1Oc1ccc(cc1)C[C@H]1c3c(cc4c(c3Oc3cc5c(cc3OC)CCN(C)[C@@H]5C2)OCO4)CCN1C`, the compound was classed as inactive.
For the compound `CC(CN1c2ccccc2Sc2ccccc21)N(C)C` (centres undefined), the max response was 3.18%.
For the compound `CC1=C(CC(=O)O)c2cc(F)ccc2/C1=C\c1ccc(S(C)=O)cc1` (centres undefined), the compound was called inactive.
`CNCCCC1c2ccccc2C=Cc2ccccc21`: the max response was -1.18%.
In the case of `CN(C)CCC=C1c2ccccc2CCc2ccccc21`, the result was inactive.

Another test deals with KB-3-1. Described as above. The settings on record: Five cell lines viability, CellTiter-Glo ATP luminescence, 48-72 h; max response: active compounds read low. The method, boiled down: as §1
For `CN1CCCCC1CCN1c2ccccc2Sc2ccc(S(C)=O)cc21` (centres undefined), the max response is -15.2% and 0.424%.
As for `CSc1ccc2c(c1)C(N1CCN(C)CC1)Cc1ccccc1S2` (centres undefined), the max response was 0.66%.
Regarding `[Cl][In]([Cl])[Cl]`, the max response was 0.288% and -3.71%.
`O=C1Nc2ccc(Cl)cc2[C@@](C#CC2CC2)(C(F)(F)F)O1`: the max response is 17.8% and -24.9%.
On to `CC(C)c1c(C(=O)Nc2ccccc2)c(-c2ccccc2)c(-c2ccc(F)cc2)n1CC[C@@H](O)C[C@@H](O)CC(=O)O`, for which the max response was -3.5%.
As to `OCCN1CCN(CCCN2c3ccccc3Sc3ccc(Cl)cc32)CC1`, the max response is -16%.
Consider `CC(=O)O[C@@]12CO[C@@H]1C[C@H](O)[C@@]1(C)C(=O)[C@H](O)C3=C(C)[C@@H](OC(=O)[C@H](O)[C@@H](NC(=O)OC(C)(C)C)c4ccccc4)C[C@@](O)([C@@H](OC(=O)c4ccccc4)[C@H]21)C3(C)C`, for which the Potency is 7.3 nM (active).
On to `NC(=O)N/N=C/c1ccc([N+](=O)[O-])o1`, for which the max response was -7.34% and -25.8%.
Take `CCN(CC)CCCC(C)Nc1c2ccc(Cl)cc2nc2ccc(OC)cc12` (centres undefined): the max response is -7.27%.
Same read-out and setting: in the case of `CCCCN(CCCC)CC(O)c1cc(Cl)cc2c1-c1ccc(Cl)cc1/C2=C/c1ccc(Cl)cc1` (centres undefined) it was -7.25%; in that of `C=Cc1c(C)c2cc3[nH]c(cc4nc(cc5nc(cc1[nH]2)C(C)=C5CCC(=O)O)C(CCC(=O)O)=C4C)c(C)c3C=C`, -3.43%; in that of `COCCOC(=O)C1=C(C)NC(C)=C(C(=O)OC/C=C/c2ccccc2)C1c1cccc([N+](=O)[O-])c1` (centres undefined), 22.9%.
Regarding `CCN(CC)CCNC(=O)c1c(C)[nH]c(/C=C2\C(=O)Nc3ccc(F)cc32)c1C`, the max response is -5.42%.
Turning to `CN1CCN(C2Cc3ccccc3Sc3ccc(Cl)cc32)CC1` (centres undefined), the max response is 6.06%.
For the compound `CC(CN(C)C)CN1c2ccccc2CCc2ccccc21` (centres undefined), the max response is 4.48%.
For the compound `OCc1cc(C(O)CNCCCCCCOCCCCc2ccccc2)ccc1O` (centres undefined), the max response was -19.3%.
Turning to `COc1ccc2cc1Oc1ccc(cc1)C[C@H]1c3c(cc4c(c3Oc3cc5c(cc3OC)CCN(C)[C@@H]5C2)OCO4)CCN1C`, the max response was 0.814%.
As for `CN(C)CCCN1c2ccccc2Sc2ccc(Cl)cc21`, the max response was -6.48%.
